Screening data: PubChem, National Center for Advancing Translational Sciences (NCATS)
SARS PLP yeast = qHTS of Yeast-based Assay for SARS-CoV PLP | S. cerevisiae expressing SARS-CoV PLpro, growth rescue | Potency, µM (highest dose often 32.9 µM), actives largely listed as activators | hit rate 0.19% among 330,000 | AID 485353, 2010; calls by dose curve; note: nearly all actives have a fitted effect of over 55% in size
Pf growth 96h = Primary qHTS for delayed death inhibitors of the malarial parasite plastid, 96 hour incubation; P. falciparum luciferase reporter growth, 96 h; Potency, µM (highest dose often 28.7 µM), actives largely listed as inhibitors; hit rate 6.9% among 320,000; AID 504834, 2011
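Luminescence readout: decreased luciferase signal marks inhibited growth of reporter-expressing P. falciparum in infected red cells (2% hematocrit, 0.05% parasitemia final), exposed to compound two generations (96 h, 37 C, 5% CO2).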
Sm TGR block = qHTS Assay for the Inhibitors of Schistosoma Mansoni Peroxiredoxins | Schistosoma mansoni thioredoxin glutathione reductase (TGR), Q962Y6 | purified TGR, DTNB reduction, TNB absorbance 405 nm | Potency, µM (doses to about 114 µM), most hits filed as inhibitors | hit rate 3% among 360,000 | AID 485364, 2010; note: nearly all actives have a fitted effect of over 60% in size
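TGR 20 nM + NADPH 100 uM (dispensed conc.), cpd preinc 15 min RT; start with NADPH (500 uM addition) then DTNB (15 mM addition). Kinetic TNB absorbance, 405 nm filter. Four-parameter Hill fit across titration.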
Pf growth 48h = Primary qHTS for delayed death inhibitors of the malarial parasite plastid, 48 hour incubation | P. falciparum luciferase growth in erythrocytes, 48 h | AID 504832, 2011 | hit rate 5.9% among 310,000 | Potency, µM (titrated, usually from 28.7 µM), usual class: inhibitors
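Parasite viability was followed by luminescence of a genomically integrated firefly luciferase. Cultures held 0.1% parasitemia at 2% hematocrit (final), incubated under 5% CO2 at 37 C.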
A number is an active result; i = inactive; ? = inconclusive; nt = not tested or not shown. An excerpt weighted towards active compounds, which were near 12% of everything screened. Unless noted, calls come from the whole dose curve; as a rule, active = well fitted curve in the direction sought with a large enough effect; inconclusive = small, poorly fitted or top-dose-only effect, or another doubt; inactive = no such curve, though single readings can be large; an effect the other way counts as inactive or inconclusive.

SMILES | SARS PLP yeast | Pf growth 96h | Sm TGR block | Pf growth 48h
Cc1cccc(CCNC(=O)CCS(=O)(=O)c2cc3c(cc2C)NC(=O)CO3)c1 | i | ? | i | i
COc1ccc(-c2[nH]c(-c3ccc(F)cc3)nc2SCC(=O)NC2CCCC2)cc1 | i | ? | i | i
CCOC(=O)Cc1c(C)nc2cc(C)nn2c1C | i | 13µM | i | i
CCN(C[C@H]1N[C@@](C)(C(=O)OC)[C@H]2C(=O)N(C)C(=O)[C@@H]12)C(=O)Nc1ccc(OC)cc1 | i | nt | nt | nt
CCCCc1c(O)nc2ccccn2c1=O | i | 12µM | i | ?
COC(=O)c1sccc1NC(=O)c1cc(-c2cccc(C)c2)nc2ccccc12 | i | i | ? | 9.28µM
COc1ccc(C(CNC(=O)C(CCSC)NC(=O)c2ccccc2OC)N2CCCCC2)cc1 (stereo unspecified) | i | 11.7µM | i | ?
CCn1cc(Cl)c(C(=O)Nc2ccc3c(c2)OCCO3)n1 | i | i | i | i
O=C1c2ccc3c4c(ccc(c24)C(=O)N1c1ccc(O)cc1)C(=O)N(c1ccc(O)cc1)C3=O | i | 4.65µM | i | i
Cc1ccn2c(NC(=O)C(C)(C)Oc3ccc(Cl)cc3)c(-c3cccs3)nc2c1 | i | 12µM | i | i
Cc1ccc(-n2c(SCC(=O)NCCN3C(=O)CSC3=O)nnc2-c2cccc(C)c2)cc1 | i | ? | i | ?
COc1ccccc1-c1coc2c(CN3CCOCC3)c(O)ccc2c1=O | i | i | ? | ?
COc1cccc(NC(=O)CSC2=Nc3ccccc3N=C(c3ccc(F)cc3)C2)c1 | nt | nt | i | nt
CN1CCN(c2ccc(Cl)cc2NC(=O)CCN2C(=O)c3ccccc3C2=O)CC1 | i | ? | 40µM | i
CCOc1ccc(NC(=O)c2ccncc2)cc1 | i | ? | i | i
Cc1cccc(CNS(=O)(=O)c2ccc(-c3coc(C)n3)cc2)c1 | nt | nt | i | nt
O=C(c1cnn(-c2ccc(F)cc2)c1-n1cccc1)N1CCN(c2ccccc2)CC1 | nt | nt | i | nt
CC(C)C1Nc2ccc(C(=O)O)cc2C2C=CCC21 (stereo unspecified) | i | i | 20µM | i
Cc1cc(C)cc(OCCOCCn2c(-c3ccc(Cl)cc3)nc3ccccc3c2=O)c1 | nt | nt | i | nt
Cc1ccc(C)n1-c1ccc(C(=O)N/N=C/c2ccncc2)cc1 | i | ? | 25µM | ?
COC(=O)c1c(-c2cccs2)csc1NC(=O)COc1ccc(C(C)(C)C)cc1 | nt | nt | i | nt
COC(=O)[C@@]1(Cc2ccc(OC)cc2)[C@@H]2[C@@H](CC(=O)[C@H]2CC(=O)C(=O)N(C)C)CN1C(=O)c1ccccc1 | i | ? | i | ?
COc1ccc(C(C)=O)cc1COC(=O)CNC(=O)c1cc(C)cc(C)c1 | i | i | 32µM | i
CSc1ncc(Cl)c(C(=O)Nc2ccc(NC(C)=O)cc2)n1 | i | i | i | i
CCOC(=O)c1cnc(-n2nc(C)cc2C)nc1N(CC)CC | i | nt | i | 12µM
SMILES | SARS PLP yeast | Pf growth 96h | Sm TGR block | Pf growth 48h
Cc1cccc(N(CC(=O)NC2CCCCC2)C(=O)CCCC(=O)Nc2ccccn2)c1C | i | i | i | i
COC(C#CCCN(C)C)(c1ccccc1)c1ccccc1 | i | ? | 28µM | 1.7µM
CC(C)(C)OC(=O)NCc1ccc(CNC(=O)c2nc[nH]c2C(=O)NCc2ccccc2)cc1 | i | 2.94µM | i | 10.4µM
O=C(N=C1SC2CS(=O)(=O)CC2N1CCc1ccccc1)C1CC1 (stereo unspecified) | i | i | i | i
O=C(NCCCN1CCCC1=O)c1ccc([N+](=O)[O-])s1 | nt | ? | i | 10.4µM
CCOC(=O)c1ccc(NC(=O)CCn2c(=O)c3cccn3c3cccnc32)cc1 | nt | nt | i | nt
COc1ccc(C2CCCN2CC(O)COc2ccccc2C(C)C)cc1 (stereo unspecified) | i | 13µM | i | 12µM
CCCCCCSc1ccc([C@H]2N[C@@](C)(C(=O)OC)[C@H]3C(=O)N(C)C(=O)[C@@H]23)cc1 | i | ? | i | 15µM
O=C(CCl)N(c1ccccc1)c1ccccc1 | i | 4.15µM | 1.26µM | 1.65µM
O=C(CCc1ccccc1)NN1C(=O)C2C3C=CC(O3)C2C1=O (stereo unspecified) | i | i | nt | i
CN(C)c1ccc(CNc2nc(-c3ccco3)nn2S(=O)(=O)c2ccc3ccccc3c2)cc1 | nt | nt | i | nt
O=C(O)CSCC(=O)N(c1ccccc1)c1ccccc1 | i | ? | i | i
COc1ccc(NC(=O)CN(C)S(=O)(=O)c2ccc(Br)s2)cc1OC | i | i | i | i
